Tests used:
Experiment in all cases: log2 ratio of Biotin-Ahx-Ub-VS probe labelling (fragment/DMSO); higher = less target engagement (more negative = stronger competition), active = hit call of the paper (q ≤ 0.05, log2 ratio ≤ -1)
Details in all cases: compound concentration: 200 uM; treatment time: 3 h
[1] = biological target: T1, USP19 (UniProt O94966)
T1 sequence (whole entry): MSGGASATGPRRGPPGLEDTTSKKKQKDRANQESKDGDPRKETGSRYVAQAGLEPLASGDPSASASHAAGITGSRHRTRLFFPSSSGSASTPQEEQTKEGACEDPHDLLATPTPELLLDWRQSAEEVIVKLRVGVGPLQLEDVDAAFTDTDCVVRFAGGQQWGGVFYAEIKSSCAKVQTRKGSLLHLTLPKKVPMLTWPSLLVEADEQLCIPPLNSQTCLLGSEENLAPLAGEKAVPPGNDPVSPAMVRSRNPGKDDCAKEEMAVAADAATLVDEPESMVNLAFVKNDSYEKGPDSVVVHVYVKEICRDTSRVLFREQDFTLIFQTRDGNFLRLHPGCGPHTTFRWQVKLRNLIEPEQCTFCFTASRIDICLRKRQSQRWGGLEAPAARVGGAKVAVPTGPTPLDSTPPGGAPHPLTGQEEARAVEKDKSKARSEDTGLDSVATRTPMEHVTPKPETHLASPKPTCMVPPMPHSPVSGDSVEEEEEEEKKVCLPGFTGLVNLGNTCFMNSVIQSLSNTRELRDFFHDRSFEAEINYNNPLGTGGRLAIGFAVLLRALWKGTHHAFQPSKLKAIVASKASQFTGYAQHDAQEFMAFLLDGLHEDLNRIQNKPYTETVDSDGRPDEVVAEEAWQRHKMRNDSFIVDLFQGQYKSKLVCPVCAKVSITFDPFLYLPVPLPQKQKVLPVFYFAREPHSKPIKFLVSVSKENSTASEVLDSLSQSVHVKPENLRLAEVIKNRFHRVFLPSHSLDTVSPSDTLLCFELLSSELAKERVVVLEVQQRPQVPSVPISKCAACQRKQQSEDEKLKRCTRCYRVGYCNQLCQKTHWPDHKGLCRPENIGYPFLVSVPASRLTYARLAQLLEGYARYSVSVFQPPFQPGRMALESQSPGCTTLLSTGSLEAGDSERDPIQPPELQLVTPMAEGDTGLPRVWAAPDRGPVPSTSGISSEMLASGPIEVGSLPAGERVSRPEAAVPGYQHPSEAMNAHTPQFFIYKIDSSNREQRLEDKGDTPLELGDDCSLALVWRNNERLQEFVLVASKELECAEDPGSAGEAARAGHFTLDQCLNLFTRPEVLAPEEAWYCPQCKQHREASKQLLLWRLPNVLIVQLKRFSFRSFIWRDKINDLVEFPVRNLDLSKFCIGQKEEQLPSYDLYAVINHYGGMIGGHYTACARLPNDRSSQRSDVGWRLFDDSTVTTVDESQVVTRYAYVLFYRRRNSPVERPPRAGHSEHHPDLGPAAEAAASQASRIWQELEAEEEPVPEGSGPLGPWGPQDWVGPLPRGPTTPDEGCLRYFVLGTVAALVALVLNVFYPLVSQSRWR
Summary of the method: (§1)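 The table lists average log2 ratios of fragment over vehicle, from an unpaired t-test on global-median-normalised Spectronaut label-free quantities. Proteins with ≥2 unique peptides were used. Samples were HEK293T lysate (495 µg) treated in triplicate with fragment at 200 µM or vehicle for 3 h, then with Biotin-Ahx-Ub-VS (0.5 µM final) for 1 h, with labelled DUBs NeutrAvidin-enriched and run by diaPASEF LC-MS/MS.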

[2] = biological target: USP24 (UniProt Q9UPU5)
USP24, sequence (Q9UPU5 whole entry): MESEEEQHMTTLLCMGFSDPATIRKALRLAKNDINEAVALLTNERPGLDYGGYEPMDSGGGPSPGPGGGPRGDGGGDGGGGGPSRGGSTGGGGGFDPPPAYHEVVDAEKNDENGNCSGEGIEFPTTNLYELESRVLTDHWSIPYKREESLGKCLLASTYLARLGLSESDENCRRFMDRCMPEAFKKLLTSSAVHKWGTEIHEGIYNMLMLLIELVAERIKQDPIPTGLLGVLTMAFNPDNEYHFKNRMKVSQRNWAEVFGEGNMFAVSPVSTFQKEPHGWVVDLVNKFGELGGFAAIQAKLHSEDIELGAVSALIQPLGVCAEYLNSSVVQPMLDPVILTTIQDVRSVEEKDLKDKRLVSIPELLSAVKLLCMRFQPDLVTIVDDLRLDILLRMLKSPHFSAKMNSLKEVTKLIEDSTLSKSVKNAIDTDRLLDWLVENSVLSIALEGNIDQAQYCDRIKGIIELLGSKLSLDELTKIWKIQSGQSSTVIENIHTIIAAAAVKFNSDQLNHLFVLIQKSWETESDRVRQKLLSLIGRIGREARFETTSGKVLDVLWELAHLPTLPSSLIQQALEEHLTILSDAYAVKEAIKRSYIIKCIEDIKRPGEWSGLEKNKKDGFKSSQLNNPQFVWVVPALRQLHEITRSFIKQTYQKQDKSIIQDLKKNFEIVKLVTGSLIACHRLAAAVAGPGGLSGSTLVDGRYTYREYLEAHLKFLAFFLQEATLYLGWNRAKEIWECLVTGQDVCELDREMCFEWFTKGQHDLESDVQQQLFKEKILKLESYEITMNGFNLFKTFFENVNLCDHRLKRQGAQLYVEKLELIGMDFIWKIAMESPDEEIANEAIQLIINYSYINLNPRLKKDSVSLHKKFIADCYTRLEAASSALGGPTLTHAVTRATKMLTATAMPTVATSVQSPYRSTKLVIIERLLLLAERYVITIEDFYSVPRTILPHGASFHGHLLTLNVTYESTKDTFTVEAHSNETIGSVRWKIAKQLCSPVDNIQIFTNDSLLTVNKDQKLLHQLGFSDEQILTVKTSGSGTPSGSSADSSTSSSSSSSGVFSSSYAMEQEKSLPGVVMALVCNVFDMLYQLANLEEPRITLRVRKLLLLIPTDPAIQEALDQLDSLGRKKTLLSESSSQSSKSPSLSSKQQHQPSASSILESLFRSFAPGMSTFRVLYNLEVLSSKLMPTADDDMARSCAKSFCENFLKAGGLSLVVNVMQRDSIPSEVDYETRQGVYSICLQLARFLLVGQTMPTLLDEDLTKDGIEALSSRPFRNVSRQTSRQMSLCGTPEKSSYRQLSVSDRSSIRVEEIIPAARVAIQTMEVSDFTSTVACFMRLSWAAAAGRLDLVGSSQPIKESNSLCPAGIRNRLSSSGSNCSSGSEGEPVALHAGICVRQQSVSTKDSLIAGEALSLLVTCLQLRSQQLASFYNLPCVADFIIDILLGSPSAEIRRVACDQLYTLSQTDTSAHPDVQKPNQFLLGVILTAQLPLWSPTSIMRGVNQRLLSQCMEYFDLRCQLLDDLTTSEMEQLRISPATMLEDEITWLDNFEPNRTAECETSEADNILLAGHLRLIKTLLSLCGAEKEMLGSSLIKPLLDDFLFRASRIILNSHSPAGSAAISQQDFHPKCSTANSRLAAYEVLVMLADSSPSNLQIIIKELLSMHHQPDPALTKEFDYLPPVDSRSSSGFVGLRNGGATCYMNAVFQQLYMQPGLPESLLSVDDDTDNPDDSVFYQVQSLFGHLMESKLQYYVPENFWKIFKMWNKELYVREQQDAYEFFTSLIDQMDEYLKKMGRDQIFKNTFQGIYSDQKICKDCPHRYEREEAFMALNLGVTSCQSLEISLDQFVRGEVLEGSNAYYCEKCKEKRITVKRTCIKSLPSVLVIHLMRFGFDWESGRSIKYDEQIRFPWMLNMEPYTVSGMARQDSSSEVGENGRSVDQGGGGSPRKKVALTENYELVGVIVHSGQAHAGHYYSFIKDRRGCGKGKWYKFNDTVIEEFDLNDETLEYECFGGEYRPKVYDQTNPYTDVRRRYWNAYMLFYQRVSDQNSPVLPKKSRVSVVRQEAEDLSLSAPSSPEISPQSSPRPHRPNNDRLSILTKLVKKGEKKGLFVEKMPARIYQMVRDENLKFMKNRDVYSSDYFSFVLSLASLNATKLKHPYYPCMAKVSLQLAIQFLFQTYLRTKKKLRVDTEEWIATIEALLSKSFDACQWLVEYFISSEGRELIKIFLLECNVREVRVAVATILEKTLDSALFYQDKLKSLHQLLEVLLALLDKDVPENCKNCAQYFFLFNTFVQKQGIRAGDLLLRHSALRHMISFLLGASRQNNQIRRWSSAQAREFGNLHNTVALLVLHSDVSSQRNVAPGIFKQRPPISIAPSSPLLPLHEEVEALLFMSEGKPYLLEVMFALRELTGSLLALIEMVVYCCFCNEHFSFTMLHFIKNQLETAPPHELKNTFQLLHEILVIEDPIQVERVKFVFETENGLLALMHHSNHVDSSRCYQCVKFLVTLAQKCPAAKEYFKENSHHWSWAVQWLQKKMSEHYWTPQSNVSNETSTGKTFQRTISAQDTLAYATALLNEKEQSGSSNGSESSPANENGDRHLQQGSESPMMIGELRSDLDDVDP
Summary of the method: as §1

[3] = biological target: T2, USP25 (UniProt Q9UHP3)
T2 sequence (whole entry): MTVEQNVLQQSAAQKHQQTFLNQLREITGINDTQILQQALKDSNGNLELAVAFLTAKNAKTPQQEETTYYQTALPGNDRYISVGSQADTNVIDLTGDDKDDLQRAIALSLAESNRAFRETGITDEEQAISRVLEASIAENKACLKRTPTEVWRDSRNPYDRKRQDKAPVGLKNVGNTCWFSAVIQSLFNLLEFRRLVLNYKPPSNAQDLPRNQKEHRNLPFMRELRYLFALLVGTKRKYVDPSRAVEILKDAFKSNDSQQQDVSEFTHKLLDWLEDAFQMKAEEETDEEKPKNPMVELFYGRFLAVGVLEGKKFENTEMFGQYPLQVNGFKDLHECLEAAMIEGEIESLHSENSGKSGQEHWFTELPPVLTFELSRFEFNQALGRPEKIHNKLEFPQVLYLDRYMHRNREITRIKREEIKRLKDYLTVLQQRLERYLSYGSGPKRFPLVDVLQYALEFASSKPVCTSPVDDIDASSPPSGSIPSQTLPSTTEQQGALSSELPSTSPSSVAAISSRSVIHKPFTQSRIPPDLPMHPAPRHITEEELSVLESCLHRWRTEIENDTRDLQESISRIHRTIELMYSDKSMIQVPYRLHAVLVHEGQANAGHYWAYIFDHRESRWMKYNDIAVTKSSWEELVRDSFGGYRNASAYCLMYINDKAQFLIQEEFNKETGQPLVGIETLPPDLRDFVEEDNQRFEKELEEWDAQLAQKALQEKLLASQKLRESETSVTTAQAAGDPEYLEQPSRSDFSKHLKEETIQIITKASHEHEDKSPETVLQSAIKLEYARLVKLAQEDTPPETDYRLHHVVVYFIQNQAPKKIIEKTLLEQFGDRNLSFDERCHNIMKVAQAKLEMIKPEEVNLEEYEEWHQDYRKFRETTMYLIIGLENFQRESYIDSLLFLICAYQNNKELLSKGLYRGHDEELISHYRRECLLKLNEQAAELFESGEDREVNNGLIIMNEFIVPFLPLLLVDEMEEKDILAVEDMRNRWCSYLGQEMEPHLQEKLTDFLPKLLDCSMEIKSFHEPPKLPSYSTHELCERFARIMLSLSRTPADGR
Summary of the method: as §1

[4] = biological target: T3, USP28 (UniProt Q96RU2)
T3 sequence (whole entry): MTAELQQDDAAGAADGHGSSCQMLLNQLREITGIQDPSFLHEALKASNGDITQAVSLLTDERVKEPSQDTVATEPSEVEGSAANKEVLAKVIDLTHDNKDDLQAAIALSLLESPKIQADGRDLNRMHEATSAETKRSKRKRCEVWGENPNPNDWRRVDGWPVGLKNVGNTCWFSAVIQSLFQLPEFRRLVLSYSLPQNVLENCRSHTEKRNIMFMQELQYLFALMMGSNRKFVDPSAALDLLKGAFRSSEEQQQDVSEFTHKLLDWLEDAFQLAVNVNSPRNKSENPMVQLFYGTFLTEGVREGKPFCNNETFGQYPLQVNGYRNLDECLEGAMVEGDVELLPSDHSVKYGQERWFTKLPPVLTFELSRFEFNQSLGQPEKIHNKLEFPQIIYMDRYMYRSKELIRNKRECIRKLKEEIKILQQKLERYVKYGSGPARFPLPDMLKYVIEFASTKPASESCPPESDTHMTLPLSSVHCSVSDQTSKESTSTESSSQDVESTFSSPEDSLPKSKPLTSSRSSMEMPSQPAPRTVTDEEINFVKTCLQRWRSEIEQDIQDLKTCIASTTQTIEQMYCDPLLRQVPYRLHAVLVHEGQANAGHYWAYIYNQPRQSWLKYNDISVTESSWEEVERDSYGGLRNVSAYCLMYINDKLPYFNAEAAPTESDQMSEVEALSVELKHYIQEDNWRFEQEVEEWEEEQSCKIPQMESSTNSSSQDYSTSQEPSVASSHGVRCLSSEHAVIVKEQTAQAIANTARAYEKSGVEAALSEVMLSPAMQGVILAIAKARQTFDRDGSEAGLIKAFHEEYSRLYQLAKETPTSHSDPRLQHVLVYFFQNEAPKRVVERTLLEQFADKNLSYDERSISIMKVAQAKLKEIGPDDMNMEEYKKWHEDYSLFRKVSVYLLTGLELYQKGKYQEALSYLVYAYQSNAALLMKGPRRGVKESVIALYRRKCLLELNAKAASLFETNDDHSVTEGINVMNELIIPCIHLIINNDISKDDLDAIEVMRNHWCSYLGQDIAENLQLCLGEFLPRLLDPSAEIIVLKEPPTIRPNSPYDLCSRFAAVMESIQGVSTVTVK
Summary of the method: as §1

Measured: log2 ratio of Biotin-Ahx-Ub-VS probe labelling

Cc1ccccc1C1(CNC(=O)CCl)CCOCC1
inactive: [1] -0.115 | [2] -0.178 | [3] -0.264 | [4] -0.284

Reference: the supplement of paper PMC11732987, “Enantioselective OTUD7B fragment discovery through chemoproteomics screening and high-throughput optimisation” (Communications Chemistry, 2025)
